In experiment [1] the target is T1, Ephrin type-B receptor 1 (Homo sapiens) (UniProt P54762).
T1 sequence (whole entry): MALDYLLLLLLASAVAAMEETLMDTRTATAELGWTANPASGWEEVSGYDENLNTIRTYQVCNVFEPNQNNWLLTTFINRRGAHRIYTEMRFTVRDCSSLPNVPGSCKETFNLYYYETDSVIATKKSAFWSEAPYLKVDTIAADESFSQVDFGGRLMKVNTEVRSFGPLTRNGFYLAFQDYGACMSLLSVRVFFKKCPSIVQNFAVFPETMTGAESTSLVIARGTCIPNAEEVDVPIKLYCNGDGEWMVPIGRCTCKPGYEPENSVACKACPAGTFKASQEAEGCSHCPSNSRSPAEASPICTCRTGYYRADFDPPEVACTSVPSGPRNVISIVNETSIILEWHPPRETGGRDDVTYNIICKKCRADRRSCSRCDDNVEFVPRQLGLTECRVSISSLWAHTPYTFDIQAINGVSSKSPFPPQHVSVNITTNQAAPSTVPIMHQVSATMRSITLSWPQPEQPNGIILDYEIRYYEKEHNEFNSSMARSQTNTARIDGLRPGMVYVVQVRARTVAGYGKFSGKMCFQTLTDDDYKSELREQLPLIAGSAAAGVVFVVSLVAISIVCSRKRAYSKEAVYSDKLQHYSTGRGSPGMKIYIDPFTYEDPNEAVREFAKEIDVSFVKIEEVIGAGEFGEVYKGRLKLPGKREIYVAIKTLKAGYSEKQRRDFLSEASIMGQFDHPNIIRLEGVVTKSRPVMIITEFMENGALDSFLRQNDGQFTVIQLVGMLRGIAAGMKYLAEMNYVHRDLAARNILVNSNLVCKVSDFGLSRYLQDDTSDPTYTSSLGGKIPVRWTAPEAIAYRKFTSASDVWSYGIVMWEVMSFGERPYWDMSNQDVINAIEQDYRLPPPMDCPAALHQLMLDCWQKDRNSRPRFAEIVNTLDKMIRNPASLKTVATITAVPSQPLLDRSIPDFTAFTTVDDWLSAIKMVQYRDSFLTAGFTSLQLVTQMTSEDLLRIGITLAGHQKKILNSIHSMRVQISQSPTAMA
Conditions: at 10 µM; call rule not given here.

Experiment [2] has as its target T2, Ephrin type-B receptor 2 (Homo sapiens) (UniProt P29323).
T2 sequence (whole entry): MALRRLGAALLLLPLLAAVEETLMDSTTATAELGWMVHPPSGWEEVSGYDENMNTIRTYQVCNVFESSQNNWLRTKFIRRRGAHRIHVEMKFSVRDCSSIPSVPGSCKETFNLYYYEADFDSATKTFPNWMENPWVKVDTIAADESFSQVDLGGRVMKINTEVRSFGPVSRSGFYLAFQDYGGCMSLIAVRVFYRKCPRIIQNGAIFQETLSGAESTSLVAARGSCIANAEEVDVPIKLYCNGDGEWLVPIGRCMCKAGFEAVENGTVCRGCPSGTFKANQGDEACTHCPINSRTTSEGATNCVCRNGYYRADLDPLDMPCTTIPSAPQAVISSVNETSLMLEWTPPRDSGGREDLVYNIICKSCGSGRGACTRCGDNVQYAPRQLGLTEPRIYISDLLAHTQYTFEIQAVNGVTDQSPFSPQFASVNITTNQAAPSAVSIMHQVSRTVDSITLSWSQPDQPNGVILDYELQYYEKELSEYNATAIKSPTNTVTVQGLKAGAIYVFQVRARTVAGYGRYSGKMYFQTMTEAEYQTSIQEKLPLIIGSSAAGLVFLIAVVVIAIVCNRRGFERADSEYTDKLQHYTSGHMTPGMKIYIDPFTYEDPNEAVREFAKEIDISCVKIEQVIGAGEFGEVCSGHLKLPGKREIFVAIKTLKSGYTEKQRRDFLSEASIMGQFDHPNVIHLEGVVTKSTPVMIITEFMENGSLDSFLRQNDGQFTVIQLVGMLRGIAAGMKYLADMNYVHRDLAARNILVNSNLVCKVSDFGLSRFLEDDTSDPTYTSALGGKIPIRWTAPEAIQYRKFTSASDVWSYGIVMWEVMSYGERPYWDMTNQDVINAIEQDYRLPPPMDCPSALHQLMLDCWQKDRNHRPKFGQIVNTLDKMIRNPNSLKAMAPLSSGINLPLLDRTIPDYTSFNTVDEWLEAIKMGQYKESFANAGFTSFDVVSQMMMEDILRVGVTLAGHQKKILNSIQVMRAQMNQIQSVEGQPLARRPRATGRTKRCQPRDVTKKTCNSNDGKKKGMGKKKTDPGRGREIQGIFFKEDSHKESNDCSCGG
Conditions: at 1 µM.

The target in experiment [3] is T2, Ephrin type-B receptor 2 (Homo sapiens). Conditions: at 10 µM.
In experiment [4] the target is T3, Ephrin type-B receptor 3 (Homo sapiens) (UniProt P54753).
T3 sequence (whole entry): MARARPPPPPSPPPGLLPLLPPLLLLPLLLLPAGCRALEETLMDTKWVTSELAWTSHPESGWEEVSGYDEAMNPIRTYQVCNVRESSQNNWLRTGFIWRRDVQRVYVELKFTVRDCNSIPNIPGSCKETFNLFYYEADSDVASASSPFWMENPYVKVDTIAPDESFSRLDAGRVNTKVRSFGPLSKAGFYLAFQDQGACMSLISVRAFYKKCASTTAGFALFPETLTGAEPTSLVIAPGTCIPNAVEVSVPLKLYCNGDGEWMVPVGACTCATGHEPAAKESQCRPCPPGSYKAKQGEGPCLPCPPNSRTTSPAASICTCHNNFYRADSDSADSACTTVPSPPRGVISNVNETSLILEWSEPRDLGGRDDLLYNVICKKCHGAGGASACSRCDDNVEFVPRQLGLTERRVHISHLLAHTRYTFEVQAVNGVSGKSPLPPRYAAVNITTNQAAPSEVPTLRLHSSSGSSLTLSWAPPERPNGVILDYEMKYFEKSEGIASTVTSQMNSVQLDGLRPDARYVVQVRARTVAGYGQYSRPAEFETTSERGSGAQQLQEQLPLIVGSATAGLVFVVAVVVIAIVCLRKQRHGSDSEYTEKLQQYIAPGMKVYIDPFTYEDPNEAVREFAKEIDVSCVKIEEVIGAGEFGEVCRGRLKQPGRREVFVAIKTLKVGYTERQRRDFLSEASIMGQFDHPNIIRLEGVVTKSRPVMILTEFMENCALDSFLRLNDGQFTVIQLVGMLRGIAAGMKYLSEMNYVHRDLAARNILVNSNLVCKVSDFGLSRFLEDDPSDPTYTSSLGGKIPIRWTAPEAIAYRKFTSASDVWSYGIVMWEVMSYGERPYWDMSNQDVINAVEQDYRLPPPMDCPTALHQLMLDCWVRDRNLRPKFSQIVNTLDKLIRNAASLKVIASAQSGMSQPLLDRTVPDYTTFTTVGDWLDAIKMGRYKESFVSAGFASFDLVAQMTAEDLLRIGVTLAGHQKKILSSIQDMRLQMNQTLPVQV
Conditions: at 1 µM.

Experiment [5] deals with T3, Ephrin type-B receptor 3 (Homo sapiens). The settings on record: at 10 µM.
Experiment [6] has as its target T4, Ephrin type-B receptor 4 (Homo sapiens) (UniProt P54760).
T4 sequence (whole entry): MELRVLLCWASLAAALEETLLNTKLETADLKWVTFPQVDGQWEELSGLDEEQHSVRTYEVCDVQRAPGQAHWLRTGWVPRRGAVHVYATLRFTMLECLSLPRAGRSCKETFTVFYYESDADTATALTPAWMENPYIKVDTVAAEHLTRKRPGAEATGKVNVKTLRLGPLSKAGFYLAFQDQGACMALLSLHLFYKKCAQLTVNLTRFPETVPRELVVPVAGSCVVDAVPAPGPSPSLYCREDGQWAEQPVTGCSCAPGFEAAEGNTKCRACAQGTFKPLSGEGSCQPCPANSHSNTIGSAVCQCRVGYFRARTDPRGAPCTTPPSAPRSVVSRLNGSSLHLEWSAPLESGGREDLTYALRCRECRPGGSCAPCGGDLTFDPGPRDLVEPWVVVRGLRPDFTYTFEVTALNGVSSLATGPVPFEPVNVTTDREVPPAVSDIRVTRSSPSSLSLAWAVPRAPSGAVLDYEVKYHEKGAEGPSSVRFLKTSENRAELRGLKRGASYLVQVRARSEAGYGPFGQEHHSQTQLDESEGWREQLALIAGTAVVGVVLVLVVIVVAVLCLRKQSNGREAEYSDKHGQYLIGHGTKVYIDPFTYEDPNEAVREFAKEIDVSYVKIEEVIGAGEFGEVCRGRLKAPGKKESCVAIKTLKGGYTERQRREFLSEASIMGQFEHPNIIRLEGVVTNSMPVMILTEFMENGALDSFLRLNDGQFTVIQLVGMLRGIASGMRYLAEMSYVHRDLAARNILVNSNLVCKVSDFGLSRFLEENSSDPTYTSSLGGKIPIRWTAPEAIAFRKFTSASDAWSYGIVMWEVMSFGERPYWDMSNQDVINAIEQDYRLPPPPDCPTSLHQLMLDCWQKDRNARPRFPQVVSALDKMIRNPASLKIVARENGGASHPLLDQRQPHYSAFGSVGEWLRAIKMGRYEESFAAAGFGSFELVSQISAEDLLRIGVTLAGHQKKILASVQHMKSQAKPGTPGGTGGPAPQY
Conditions: at 1 µM.

The target in experiment [7] is T4, Ephrin type-B receptor 4 (Homo sapiens). Conditions: at 10 µM.
For experiment [8], the target named is Receptor tyrosine-protein kinase erbB-4 (Homo sapiens) (UniProt Q15303). Conditions: at 1 µM.
Sequence of Receptor tyrosine-protein kinase erbB-4 (Homo sapiens) (Q15303 whole entry): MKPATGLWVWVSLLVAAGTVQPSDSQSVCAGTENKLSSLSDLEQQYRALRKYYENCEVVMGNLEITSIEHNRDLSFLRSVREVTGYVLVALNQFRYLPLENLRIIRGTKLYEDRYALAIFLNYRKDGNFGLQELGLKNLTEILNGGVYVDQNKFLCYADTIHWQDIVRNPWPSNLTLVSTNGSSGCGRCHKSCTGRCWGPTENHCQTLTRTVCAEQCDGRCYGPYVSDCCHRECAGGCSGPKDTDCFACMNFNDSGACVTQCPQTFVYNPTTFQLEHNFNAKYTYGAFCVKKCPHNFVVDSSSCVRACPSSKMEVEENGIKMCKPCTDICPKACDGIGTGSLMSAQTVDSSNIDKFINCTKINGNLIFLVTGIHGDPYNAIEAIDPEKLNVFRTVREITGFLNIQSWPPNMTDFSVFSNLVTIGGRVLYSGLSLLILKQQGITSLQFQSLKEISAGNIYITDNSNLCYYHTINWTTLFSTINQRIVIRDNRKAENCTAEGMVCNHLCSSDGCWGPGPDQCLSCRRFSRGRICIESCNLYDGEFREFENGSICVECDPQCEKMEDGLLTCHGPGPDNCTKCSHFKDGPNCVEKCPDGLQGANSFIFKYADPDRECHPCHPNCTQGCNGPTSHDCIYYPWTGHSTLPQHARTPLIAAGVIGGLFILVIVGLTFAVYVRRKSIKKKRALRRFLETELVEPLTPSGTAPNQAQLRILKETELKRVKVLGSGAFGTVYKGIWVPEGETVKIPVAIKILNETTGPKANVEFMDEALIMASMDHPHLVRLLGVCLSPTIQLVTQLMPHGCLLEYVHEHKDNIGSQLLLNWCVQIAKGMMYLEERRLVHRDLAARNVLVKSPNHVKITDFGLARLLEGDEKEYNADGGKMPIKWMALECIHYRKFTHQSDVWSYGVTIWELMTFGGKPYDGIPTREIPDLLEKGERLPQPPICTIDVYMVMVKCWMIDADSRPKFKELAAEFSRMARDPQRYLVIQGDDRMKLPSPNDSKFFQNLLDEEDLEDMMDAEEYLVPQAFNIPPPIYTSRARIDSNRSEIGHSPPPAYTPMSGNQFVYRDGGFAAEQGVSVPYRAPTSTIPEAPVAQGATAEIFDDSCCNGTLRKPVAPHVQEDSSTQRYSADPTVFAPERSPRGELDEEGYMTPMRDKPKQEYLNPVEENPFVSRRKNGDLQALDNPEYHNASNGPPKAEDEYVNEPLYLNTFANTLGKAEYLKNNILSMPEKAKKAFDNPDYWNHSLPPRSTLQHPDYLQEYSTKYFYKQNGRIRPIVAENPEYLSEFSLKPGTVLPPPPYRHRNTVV
For experiment [9] the target is unchanged. The settings on record: at 10 µM.
The target of experiment [10] is Fibroblast growth factor receptor 2 (Homo sapiens) (UniProt P21802). Conditions: at 1 µM.
Sequence of Fibroblast growth factor receptor 2 (Homo sapiens) (P21802 22-821 limits assumed): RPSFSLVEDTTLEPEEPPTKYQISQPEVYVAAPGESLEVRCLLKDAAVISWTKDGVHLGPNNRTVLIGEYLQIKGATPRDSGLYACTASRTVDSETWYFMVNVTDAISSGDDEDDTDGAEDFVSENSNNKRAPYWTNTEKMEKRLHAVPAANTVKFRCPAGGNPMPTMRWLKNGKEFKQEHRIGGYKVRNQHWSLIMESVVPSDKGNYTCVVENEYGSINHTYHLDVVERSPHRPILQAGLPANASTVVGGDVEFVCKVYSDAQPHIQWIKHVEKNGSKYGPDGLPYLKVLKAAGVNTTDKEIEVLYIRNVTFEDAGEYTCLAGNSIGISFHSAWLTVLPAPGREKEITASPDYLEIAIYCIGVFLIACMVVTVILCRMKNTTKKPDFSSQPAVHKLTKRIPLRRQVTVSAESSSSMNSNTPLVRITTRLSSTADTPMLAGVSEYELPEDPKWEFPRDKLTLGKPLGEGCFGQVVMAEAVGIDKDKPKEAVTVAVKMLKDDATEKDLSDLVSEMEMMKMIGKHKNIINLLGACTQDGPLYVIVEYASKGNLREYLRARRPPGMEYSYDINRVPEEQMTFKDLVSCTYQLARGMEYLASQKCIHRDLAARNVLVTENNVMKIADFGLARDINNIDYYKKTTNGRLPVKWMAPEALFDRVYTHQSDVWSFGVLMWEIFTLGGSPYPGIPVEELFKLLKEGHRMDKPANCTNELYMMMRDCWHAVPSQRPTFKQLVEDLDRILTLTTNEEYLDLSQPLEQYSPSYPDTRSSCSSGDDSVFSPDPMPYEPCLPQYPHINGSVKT
For experiment [11] the target is unchanged. Conditions: at 10 µM.
The target in experiment [12] is Fibroblast growth factor receptor 4 (Homo sapiens) (UniProt P22455). The settings on record: at 1 µM.
Sequence of Fibroblast growth factor receptor 4 (Homo sapiens) (P22455 22-802 limits assumed): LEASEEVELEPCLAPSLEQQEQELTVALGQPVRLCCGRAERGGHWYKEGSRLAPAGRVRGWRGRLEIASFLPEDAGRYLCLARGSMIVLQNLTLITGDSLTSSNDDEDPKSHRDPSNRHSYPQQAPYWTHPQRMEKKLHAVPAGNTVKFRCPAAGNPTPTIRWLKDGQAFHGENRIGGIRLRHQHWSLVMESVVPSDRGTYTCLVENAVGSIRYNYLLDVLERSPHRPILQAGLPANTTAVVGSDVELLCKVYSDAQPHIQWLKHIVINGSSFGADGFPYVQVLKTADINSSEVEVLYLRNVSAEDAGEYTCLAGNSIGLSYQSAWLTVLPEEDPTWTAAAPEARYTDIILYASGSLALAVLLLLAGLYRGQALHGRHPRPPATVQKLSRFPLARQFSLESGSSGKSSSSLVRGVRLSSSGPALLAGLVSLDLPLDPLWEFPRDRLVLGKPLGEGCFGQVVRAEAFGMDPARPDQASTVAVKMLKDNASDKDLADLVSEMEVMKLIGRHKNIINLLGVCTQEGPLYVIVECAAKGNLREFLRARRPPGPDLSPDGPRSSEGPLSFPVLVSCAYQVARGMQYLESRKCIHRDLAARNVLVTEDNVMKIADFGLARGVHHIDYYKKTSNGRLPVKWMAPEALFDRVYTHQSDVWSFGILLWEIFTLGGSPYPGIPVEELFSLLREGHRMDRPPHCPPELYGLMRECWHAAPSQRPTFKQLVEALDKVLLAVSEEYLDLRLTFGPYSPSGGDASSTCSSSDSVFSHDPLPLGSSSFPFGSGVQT
For experiment [13] the target is unchanged. The settings on record: at 10 µM.
Experiment [14] has as its target Focal adhesion kinase 1 (Homo sapiens) (UniProt Q05397). The settings on record: at 1 µM.
Experiment [15] shares this target. The settings on record: at 10 µM.
Experiment [16] addresses Fibroblast growth factor receptor 1 (Homo sapiens) (UniProt P11362). The settings on record: at 1 µM.
Experiment [17] has the same target. Conditions: at 10 µM.
Experiment [18] addresses Tyrosine-protein kinase Fer (Homo sapiens) (UniProt P16591). The settings on record: at 1 µM.
Experiment [19] has as its target Fibroblast growth factor receptor 3 (Homo sapiens) (UniProt P22607). Conditions: at 1 µM.
Experiment [20] has the same target. The settings on record: at 10 µM.

This is an account of results in ChEMBL document CHEMBL2218924, “A broad activity screen in support of a chemogenomic map for kinase signalling research and drug discovery” (Biochem J, 2013).

Sequence of Fibroblast growth factor receptor 1 (Homo sapiens) (P11362 22-822 limits assumed): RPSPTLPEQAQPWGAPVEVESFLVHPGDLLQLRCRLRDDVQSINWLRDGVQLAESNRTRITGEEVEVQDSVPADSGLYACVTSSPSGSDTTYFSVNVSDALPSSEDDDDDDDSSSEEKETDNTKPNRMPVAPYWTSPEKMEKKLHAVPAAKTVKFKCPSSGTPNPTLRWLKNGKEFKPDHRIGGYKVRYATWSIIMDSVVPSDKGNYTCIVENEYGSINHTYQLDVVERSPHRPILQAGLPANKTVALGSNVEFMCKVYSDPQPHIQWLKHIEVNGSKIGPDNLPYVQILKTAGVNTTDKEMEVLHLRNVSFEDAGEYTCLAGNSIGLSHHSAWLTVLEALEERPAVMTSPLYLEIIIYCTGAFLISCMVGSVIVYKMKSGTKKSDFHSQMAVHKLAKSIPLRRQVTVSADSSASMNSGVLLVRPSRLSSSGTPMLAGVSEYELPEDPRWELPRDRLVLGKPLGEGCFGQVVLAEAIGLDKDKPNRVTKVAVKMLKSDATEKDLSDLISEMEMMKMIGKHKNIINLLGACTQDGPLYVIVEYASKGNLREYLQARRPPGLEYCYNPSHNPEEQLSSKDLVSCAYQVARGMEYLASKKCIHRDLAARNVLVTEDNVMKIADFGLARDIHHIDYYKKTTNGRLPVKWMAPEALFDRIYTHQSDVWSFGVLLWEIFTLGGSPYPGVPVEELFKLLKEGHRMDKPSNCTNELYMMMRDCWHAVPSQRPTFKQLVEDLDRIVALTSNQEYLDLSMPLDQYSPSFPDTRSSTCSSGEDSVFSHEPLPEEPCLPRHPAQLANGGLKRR
Sequence of Focal adhesion kinase 1 (Homo sapiens) (Q05397 2-1052 limits assumed): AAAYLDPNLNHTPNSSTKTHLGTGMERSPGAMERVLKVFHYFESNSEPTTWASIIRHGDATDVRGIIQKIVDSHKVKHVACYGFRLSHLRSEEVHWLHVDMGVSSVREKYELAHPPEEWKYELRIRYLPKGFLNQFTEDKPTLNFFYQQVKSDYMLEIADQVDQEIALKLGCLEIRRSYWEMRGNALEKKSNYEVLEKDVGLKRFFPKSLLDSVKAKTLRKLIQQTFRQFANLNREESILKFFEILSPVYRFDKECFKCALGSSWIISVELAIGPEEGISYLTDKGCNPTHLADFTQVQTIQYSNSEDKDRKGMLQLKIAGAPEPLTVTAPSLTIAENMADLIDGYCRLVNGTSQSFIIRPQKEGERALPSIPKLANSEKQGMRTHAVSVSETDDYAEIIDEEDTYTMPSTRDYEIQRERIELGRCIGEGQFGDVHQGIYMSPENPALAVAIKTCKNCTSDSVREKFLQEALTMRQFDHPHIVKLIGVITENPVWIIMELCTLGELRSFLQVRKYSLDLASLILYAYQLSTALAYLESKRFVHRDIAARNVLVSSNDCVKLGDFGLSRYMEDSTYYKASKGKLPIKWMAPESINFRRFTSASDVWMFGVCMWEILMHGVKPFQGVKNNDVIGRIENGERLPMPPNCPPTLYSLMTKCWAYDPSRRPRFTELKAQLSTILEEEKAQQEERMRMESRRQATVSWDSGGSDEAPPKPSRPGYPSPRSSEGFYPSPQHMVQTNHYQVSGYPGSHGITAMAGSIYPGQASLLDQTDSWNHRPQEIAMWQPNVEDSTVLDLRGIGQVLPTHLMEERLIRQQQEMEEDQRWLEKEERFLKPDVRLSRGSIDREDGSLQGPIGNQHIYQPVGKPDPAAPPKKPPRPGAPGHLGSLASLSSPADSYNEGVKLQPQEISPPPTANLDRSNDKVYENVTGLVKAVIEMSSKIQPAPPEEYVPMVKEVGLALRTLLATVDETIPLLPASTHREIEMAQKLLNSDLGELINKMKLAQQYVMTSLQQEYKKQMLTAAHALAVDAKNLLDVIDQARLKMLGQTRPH

Usually residual activity stands for the signal under treatment as a percentage of the control signal. For the compound `NC(=O)c1ccc(-c2nc(-c3ccc4c(c3)OCCO4)c(-c3ccccn3)[nH]2)cc1`, the residual activity in [1] is 85%; in experiment [2] it was 96%; in experiment [3] it was 24%; in [4], 117% (inactive); in experiment [5] it was 98%; in experiment [6] it was 85%. Moreover, the residual activity in experiment [7] turned out to be 41%; in experiment [8] it was 89%; in experiment [9] it was 59%; in experiment [10], 117%; in [11] it was 82%; in experiment [12], 122%. The residual activity in experiment [13] was found to be 95%.

Consider `CCCCc1c(-c2ccc(O)cc2)[nH]c2nccnc12`, for which the residual activity was determined as 22% in experiment [1]; 96% in [2]; 82% in experiment [3]; 74% in experiment [6]; 16% in experiment [7]; 76% in experiment [14]. The residual activity came out at 19% in experiment [15]; 41% in [16]; 11% in experiment [17]; 85% in experiment [10]; 59% in [11]; 127% in experiment [12]. The residual activity amounted to 99% in experiment [13] and 86% in [18].

Turning to `O=C1Cc2c([nH]c3ccc(Br)cc23)-c2ccccc2N1`, the residual activity in experiment [1] was determined as 76%; in [2], 121%; in experiment [3], 120%; in [6], 89%; in experiment [7], 71%; in experiment [14] it was 82%. Further, the residual activity in experiment [15] stood at 28%; in [16], 87%; in experiment [17], 32%; in experiment [19] it was 127%; in experiment [20], 87%; in experiment [13] it was 96%.

Consider `COc1ccc(CNC(=O)Nc2ncc([N+](=O)[O-])s2)cc1`, for which the residual activity in experiment [1] was 80%; in experiment [2], 105%; in experiment [3], 117%; in experiment [4], 117% (inactive); in [5] it was 105%; in experiment [7], 78%. Besides, the residual activity in experiment [8] was found to be 43%; in experiment [9], 33%; in experiment [16], 102%; in experiment [17] it was 77%; in [10] it was 100%; in experiment [11], 78%. Also, the residual activity in experiment [19] amounted to 112%; in experiment [20] it was 113%.

Regarding `CCN(CC)CCNC(=O)c1c(C)[nH]c(/C=C2\C(=O)Nc3ccc(Cl)cc32)c1C`, the residual activity in experiment [1] was 24%; in [4], 129% (inactive); in [5] it was 130%; in experiment [6], 100%; in experiment [7], 35%; in experiment [14], 15%. Besides, the residual activity in [15] is 4%; in experiment [16], 7%; in [17], 1%; in [10], 14%; in [11], 3%; in [19], 8%. The results for the residual activity in experiment [20] and in experiment [18] were 1% and 79%, respectively.

With `O=C1Nc2ccc(Cl)cc2/C1=C/c1cc(Cl)c(O)c(Cl)c1`, the residual activity was 86% in experiment [1]; 113% (inactive) in experiment [4]; 115% in experiment [5]; 91% in experiment [8]; 76% in [9]; 115% in experiment [14]. For the same compound, the residual activity stood at 58% in experiment [15]; 93% in experiment [16]; 53% in [17]; 80% in [10]; 39% in [11]; 96% in [19]. Further, the residual activity in experiment [20] came out at 62%.
